Assay results reported in PubChem BioAssay (Tox21).
Results filed as inconclusive are left out. A call without a number means that no potency is given here. Where a structure was tested more than once in an assay, its records may differ in their call. The source made the active and inactive calls. Unless noted, the call rests on the fitted dose curve.

Tests used:
[1] = Nuclear factor erythroid 2-related factor 2/antioxidant responsive element (Nrf2/ARE) small molecule agonists: qHTS cell viability counter screen in human keratinocytes (AID 1919968; active means well fitted curve in the direction sought with a large enough effect in the repeat runs; an effect the other way counts as inactive or inconclusive; further: nearly all actives have a fitted effect of over 55% in size)
Method in brief: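 HaCaT ARE reporter line, 1,500 cells/well; 5 h settle, 37 C/5% CO2; cpd in DMSO pinned; 23 h exposure; CellTiter-Fluor, 1 h; fluorescence.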

[2] = Nuclear factor erythroid 2-related factor 2/antioxidant responsive element (Nrf2/ARE) small molecule agonists: luciferase reporter gene qHTS assay in human keratinocytes (AID 1919969); further: nearly all actives have a fitted effect of over 35% in size; further: potency means the concentration at half of the fitted maximal effect
[3] = biological target: Gonadotropin-releasing hormone receptor (Homo sapiens) (UniProt P30968); test: Human gonadotropin-releasing hormone receptor (GnRHR) small molecule agonists, calcium flux assay in GnRHR-HEK293 cells (AID 1920063); further: nearly all actives have a fitted effect of over 35% in size
Method in brief: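 GnRHR-HEK293, 1500 cells/well, 18 h 37 C/5% CO2; Ca dye 1 h 37 C; cpd pinned (DMSO), agonist mode; kinetic FL 480/540, 3 min, 1 s reads; 15 conc, n=3.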

[4] = biological target: KiSS-1 receptor (Homo sapiens) (UniProt Q969F8); test: Human kisspeptin (KISS1R) small molecule agonists, calcium flux assay in KISS1R-HEK293 cells (AID 1920064; active means well fitted curve in the direction sought with a large enough effect in the repeat runs; an effect the other way counts as inactive or inconclusive)
Method in brief: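 Stable human KISS1R HEK293 line; 18 h plating, 37 C/5% CO2; calcium dye 1 h 37 C; compound pin transfer; kinetic fluorescence Ex/Em 480/540, 3 min.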

[5] = G protein-coupled receptor (GPCR) small molecule agonists, calcium flux assay: HEK293 wild type cell line counter screen (AID 1920065)
Method in brief: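 Kinetic fluorescence at Ex/Em 480/540, recorded every second over 3 min, served as the read-out after compound addition. Each compound was tested at 15 concentrations in triplicate on cells pre-loaded with calcium dye for 1 h.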

[6] = p53 small molecule agonists, cell-based qHTS assay with human liver microsomes: qHTS cell viability counter screen (AID 1963579); further: nearly all actives have a fitted effect of over 45% in size
Method in brief: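 Tox21 library compounds, delivered from DMSO stocks, were tested on p53RE-bla cells together with 0.5 mg/mL human liver microsomes and 0.5 mg/mL NADPH (final) over 16 h at 37 C; CellTiter-Glo luminescence served as the cytotoxicity measure.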

[7] = p53 small molecule agonists, cell-based qHTS assay with rat liver microsomes: qHTS cell viability counter screen (AID 1963580); further: nearly all actives have a fitted effect of over 45% in size
Method in brief: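 HCT-116 p53RE-bla, 4,000 cells/well, 5 h pre-incubation; cpd + rat liver microsomes 0.5 mg/mL + NADPH 0.5 mg/mL (final); 16 h, 37 C; CellTiter-Glo, 30 min RT; luminescence.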

[8] = p53 small molecule agonists, cell-based qHTS assay: qHTS cell viability counter screen (AID 1963581); further: nearly all actives have a fitted effect of over 45% in size
Method in brief: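 HCT-116 p53RE-bla cells, 4,000/well, plated 5 h before compound pin transfer; 16 h at 37 C; bla substrate 2 h RT; then CellTiter-Glo, 30 min RT, luminescence.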

[9] = biological target: 5-hydroxytryptamine receptor 2A (Homo sapiens) (UniProt P28223); test: 5-hydroxytryptamine receptor 2A (HTR2A) small molecule antagonists, cell-based qHTS assay (AID 1963586); further: nearly all actives have a fitted effect of over 45% in size
Method in brief: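 Antagonist-mode intracellular calcium assay: DOI (4 nM) added after 5 min compound pre-incubation at room temperature to dye-loaded HTR2A-CHO cells. Fluorescence followed for 3 min, sampled every second.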

[10] = biological target: 5-hydroxytryptamine receptor 2A (Homo sapiens) (UniProt P28223); test: 5-hydroxytryptamine receptor 2A (HTR2A) small molecule agonists, cell-based qHTS assay (AID 1963587); further: nearly all actives have a fitted effect of over 30% in size
Method in brief: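 Kinetic calcium-flux fluorescence (2 min, 1 sec intervals) after compound addition in agonist mode. HTR2A-CHO cells were cultured 18 h, then dye-loaded 1 h at 37 C.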

[11] = biological target: Muscarinic acetylcholine receptor M1 (Homo sapiens) (UniProt P11229); test: Cholinergic receptor muscarinic 1 (CHRM1) small molecule antagonists, cell-based qHTS assay (AID 1963588); further: nearly all actives have a fitted effect of over 40% in size; further: potency means the concentration at half of the fitted maximal effect
Method in brief: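 CHRM1-CHO calcium-flux assay, antagonist mode. Cells were seeded 18 h, dye-loaded 1 h at 37 C and given compound for 5 min at RT, then acetylcholine was added at 50nM. FDSS fluorescence was read 3 min; 15 concentrations, three runs.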

[12] = biological target: Muscarinic acetylcholine receptor M1 (Homo sapiens) (UniProt P11229); test: Cholinergic receptor muscarinic 1 (CHRM1) small molecule agonists, cell-based qHTS assay (AID 1963589); further: nearly all actives have a fitted effect of over 35% in size
Method in brief: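 Human M1 in stable CHO line; 18 h plating, 1 h dye load 37 C; cpd added (agonist mode); Ca2+ fluorescence kinetic read, 1 s intervals; 15 conc, 3 runs.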

[13] = cAMP Responsive Elements (CRE) small molecule antagonists, cell-based qHTS assay (AID 1963591; active means well fitted inhibition curve with a large enough effect in the signal ratio in the repeat runs, not every such curve was filed as active; the % refers to the signal ratio)
Method in brief: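 Beta-lactamase reporter read by FRET substrate (LiveBLAzer B/G) after 2 h at room temperature. CRE-bla HEK293T cells had received compound plus 0.25 uM (final) NKH477 for 3 h at 37 °C.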

[14] = biological target: Beta-2 adrenergic receptor (Homo sapiens) (UniProt P07550); test: Adrenergic beta2 receptor (ADRB2) small molecule antagonists, cell-based qHTS assay (AID 1963592); further: series mostly up to about 92 µM; nearly all actives have a fitted effect of over 50% in size
Method in brief: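 Cells (CHO, stable ADRB2 overexpression) incubated 18-20hr at 37C; compounds added from DMSO; agonist mix (1nM isoproterenol, 100uM IBMX, 25uM Ro-20-1724) added; 0.5hr RT; d2-cAMP and anti-cAMP-cryptate added; 1hr RT; 665/615 nm read.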

[15] = biological target: D(2) dopamine receptor (Homo sapiens) (UniProt P14416); test: Dopamine D2 receptor (DRD2) small molecule agonists, cell-based qHTS assay (AID 1963594); further: nearly all actives have a fitted effect of over 35% in size
Method in brief: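 cAMP accumulation in DRD2-HEK293 cells measured by HTRF after 1 h detection; compounds added 10 min before NKH477 (200nM […]) forskolin-analogue stimulation, 30 min at room temperature, with Ro20-1724 present at 0.1 mM final.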

[16] = biological target: D(2) dopamine receptor (Homo sapiens) (UniProt P14416); test: Dopamine D2 receptor (DRD2) small molecule antagonists, cell-based qHTS assay (AID 1963595; active means well fitted inhibition curve with a large enough effect in the signal ratio in the repeat runs, with a control signal flat; the % refers to the signal ratio)
Method in brief: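 Human DRD2 antagonist qHTS measuring cAMP by HTRF. The cells are exposed to compound for 10 min, then to NKH477 (200 nM) and quinpirole (12 nM) for 30 min at RT, with Ro20-1724 (0.1 mM) present throughout.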

[17] = cAMP Responsive Elements (CRE) small molecule agonists, cell-based qHTS assay (AID 1963590)
Method in brief: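 HEK 293T CRE-bla, 2,000 cells/well, 18 h preincubation 37 C/5% CO2; cpds (DMSO) pinned, 3 h; LiveBLAzer B/G FRET substrate, 2 h RT.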

[18] = biological target: Beta-2 adrenergic receptor (Homo sapiens) (UniProt P07550); test: Adrenergic beta2 receptor (ADRB2) small molecule agonists, cell-based qHTS assay (AID 1963593);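 further: CHO cells stably overexpressing human ADRB2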
Method in brief: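 CHO cells stably over-expressing ADRB2 were plated overnight at 37C, then dosed with compounds plus a stimulation mix containing 100uM IBMX and 25uM Ro-20-1724 for 0.5hr at room temperature. cAMP was measured by HTRF competition, 1hr.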

Chain of D(2) dopamine receptor (Homo sapiens) (P14416 whole entry, looked up): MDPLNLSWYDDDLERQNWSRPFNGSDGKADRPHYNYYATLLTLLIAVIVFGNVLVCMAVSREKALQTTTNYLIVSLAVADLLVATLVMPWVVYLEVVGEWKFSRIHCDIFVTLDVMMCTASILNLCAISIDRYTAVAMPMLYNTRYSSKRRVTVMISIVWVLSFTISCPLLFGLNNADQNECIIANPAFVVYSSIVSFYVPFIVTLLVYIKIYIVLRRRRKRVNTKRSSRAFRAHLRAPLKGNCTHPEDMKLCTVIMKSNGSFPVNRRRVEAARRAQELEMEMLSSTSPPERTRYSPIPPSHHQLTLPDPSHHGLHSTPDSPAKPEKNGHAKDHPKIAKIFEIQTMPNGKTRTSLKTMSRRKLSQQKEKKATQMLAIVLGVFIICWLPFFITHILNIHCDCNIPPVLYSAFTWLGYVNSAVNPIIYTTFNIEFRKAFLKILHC
Chain of Gonadotropin-releasing hormone receptor (Homo sapiens) (P30968 whole entry, looked up): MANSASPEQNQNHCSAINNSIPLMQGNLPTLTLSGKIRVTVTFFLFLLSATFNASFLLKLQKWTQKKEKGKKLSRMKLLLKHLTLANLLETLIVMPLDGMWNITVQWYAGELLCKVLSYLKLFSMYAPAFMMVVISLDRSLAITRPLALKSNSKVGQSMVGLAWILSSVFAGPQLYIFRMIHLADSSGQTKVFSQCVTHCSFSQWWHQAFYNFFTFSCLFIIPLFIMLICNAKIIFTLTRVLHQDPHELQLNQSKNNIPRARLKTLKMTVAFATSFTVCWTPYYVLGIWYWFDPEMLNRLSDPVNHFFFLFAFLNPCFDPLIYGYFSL
Chain of Muscarinic acetylcholine receptor M1 (Homo sapiens) (P11229 whole entry, looked up): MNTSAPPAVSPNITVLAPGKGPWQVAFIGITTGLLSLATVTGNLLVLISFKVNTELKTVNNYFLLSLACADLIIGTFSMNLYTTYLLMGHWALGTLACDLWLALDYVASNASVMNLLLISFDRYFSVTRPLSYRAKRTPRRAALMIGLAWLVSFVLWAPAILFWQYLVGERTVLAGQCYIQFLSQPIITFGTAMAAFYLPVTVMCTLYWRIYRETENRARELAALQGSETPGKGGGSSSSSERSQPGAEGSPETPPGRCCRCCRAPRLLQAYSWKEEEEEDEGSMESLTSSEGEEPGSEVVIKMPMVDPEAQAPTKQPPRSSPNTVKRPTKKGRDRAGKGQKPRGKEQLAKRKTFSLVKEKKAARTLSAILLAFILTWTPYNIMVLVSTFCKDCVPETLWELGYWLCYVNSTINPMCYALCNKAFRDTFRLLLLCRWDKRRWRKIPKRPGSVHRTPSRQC
Chain of 5-hydroxytryptamine receptor 2A (Homo sapiens) (P28223 whole entry, looked up): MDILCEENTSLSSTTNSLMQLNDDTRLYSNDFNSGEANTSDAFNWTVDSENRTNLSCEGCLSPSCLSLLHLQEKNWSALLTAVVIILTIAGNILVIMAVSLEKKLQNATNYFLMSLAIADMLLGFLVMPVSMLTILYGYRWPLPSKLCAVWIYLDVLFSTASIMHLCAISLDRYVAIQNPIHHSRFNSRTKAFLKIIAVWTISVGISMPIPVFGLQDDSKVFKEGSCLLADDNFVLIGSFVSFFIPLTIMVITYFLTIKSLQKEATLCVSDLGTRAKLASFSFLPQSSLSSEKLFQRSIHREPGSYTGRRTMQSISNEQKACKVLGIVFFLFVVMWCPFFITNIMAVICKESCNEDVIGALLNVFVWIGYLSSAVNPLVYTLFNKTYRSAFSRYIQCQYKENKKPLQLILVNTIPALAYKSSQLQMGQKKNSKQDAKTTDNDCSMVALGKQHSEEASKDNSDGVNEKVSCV
Chain of Beta-2 adrenergic receptor (Homo sapiens) (P07550 whole entry, looked up): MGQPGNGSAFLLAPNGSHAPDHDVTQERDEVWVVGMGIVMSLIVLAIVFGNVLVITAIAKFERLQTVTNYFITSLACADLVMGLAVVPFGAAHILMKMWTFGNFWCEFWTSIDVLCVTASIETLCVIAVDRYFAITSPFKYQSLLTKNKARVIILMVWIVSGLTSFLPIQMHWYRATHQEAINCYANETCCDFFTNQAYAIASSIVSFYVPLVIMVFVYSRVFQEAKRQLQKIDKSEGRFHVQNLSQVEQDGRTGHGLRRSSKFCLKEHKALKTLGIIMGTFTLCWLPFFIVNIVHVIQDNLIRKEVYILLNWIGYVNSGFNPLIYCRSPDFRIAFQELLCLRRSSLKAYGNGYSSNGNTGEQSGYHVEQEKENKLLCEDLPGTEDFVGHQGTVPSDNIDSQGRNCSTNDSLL
Chain of KiSS-1 receptor (Homo sapiens) (Q969F8 whole entry, looked up): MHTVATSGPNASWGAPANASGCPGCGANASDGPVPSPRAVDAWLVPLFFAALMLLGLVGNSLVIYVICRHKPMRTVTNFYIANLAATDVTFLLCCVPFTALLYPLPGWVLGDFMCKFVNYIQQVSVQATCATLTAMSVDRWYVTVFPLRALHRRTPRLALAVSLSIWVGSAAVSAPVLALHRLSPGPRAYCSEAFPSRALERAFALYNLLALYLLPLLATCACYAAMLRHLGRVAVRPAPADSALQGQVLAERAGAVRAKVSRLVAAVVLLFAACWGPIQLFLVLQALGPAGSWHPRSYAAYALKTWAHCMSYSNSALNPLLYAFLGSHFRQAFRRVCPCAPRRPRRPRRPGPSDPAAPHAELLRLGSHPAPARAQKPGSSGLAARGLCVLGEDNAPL

SMILES | Potency [1] | Potency [2] | Potency [3] | Potency [4] | Potency [5] | Potency [6] | Potency [7] | Potency [8] | Potency [9] | Potency [10] | Potency [11] | Potency [12] | Potency [13] | Potency [14] | Potency [15] | Potency [16] | Potency [17] | Potency [18]
O=C(O)Cc1ccccc1 | inactive | inactive | inactive | inactive | inactive | inactive | inactive | inactive | inactive | inactive | 266 nM (active) and inactive | inactive | inactive | inactive | inactive | inactive | – | –
N#CC(Br)Br | inactive | inactive | inactive | inactive | inactive | inactive | inactive | inactive | inactive | inactive | inactive | inactive | inactive | inactive | inactive | inactive | inactive | inactive
[CH3][Sn]([CH3])([Cl])[Cl] | inactive | 55.4 µM (active) and inactive | inactive | inactive | inactive | inactive | inactive | inactive | inactive | inactive | inactive | inactive | inactive | inactive | inactive | inactive | inactive | inactive
